Data published in PubChem BioAssay AID2108 (National Center for Advancing Translational Sciences (NCATS), 2009).
Inconclusive results are not listed. The source made the active and inactive calls. Calls come from the whole dose curve; as a rule, active = well fitted curve in the direction sought with a large enough effect; inconclusive = small, poorly fitted or top-dose-only effect, or effect the other way, or another doubt; inactive = no such curve, though single readings can be large or run the other way.

target: Alpha-galactosidase A (Homo sapiens) (UniProt P06280); experiment: Confirmation of Inhibitors of Human alpha-Galactosidase Using Spleen Homogenate; conditions: alpha-galactosidase enzyme activity; series mostly up to 56.2 µM
Summary of the method: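 AC50 values come from Hill-equation fits of normalised 4-methylumbelliferone fluorescence (365/440 nm, read after NaOH/glycine stop). Enzyme source: spleen homogenate; substrate 1 mM final; pH 5.0 citrate buffer; 40 min at 37C; compound titration 0.5 nM–58 uM.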

Chain of Alpha-galactosidase A (Homo sapiens) (P06280 32-429 limits assumed): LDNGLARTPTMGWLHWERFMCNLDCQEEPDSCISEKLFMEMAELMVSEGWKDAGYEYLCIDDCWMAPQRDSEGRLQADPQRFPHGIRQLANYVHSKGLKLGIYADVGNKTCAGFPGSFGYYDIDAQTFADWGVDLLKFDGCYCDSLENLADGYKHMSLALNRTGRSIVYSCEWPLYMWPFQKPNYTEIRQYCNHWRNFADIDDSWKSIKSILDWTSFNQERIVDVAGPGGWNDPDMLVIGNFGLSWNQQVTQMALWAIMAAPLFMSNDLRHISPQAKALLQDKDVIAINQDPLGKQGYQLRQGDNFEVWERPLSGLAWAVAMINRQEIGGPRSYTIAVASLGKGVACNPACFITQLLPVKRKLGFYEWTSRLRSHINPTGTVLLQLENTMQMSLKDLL

outcome, inactive:
Nc1c(NCCN2CCCCC2)c2ccccc2oc1=O, Cc1sc(-c2cc3ccccc3oc2=O)nc1-c1ccc(Cl)cc1, CCCC1(C)Nc2ccccc2-c2nc3ccccc3n21 (configuration not stated), Cc1[nH]nc2c1C(c1ccc(OC(=O)c3ccco3)cc1)C(C#N)=C(N)O2 (configuration not stated), Cc1c(OCC(F)(F)F)ccnc1CS(=O)c1nc2ccccc2[nH]1 (configuration not stated), CCc1sc(-c2cc3ccc(O)cc3oc2=O)nc1-c1ccc(C)cc1, OCC1NCC(O)C(O)C1O (configuration not stated), COc1ccc(C(=O)N2CCN(c3ccc([N+](=O)[O-])c(NCCc4ccc(OC)c(OC)c4)c3)CC2)cc1, Cc1ccc(-c2nc(-c3cc4ccccc4oc3=O)sc2C)cc1, Nc1ccc(Cc2ccc(N)c(O)c2)cc1O, O=S(=O)(c1ccccc1)N1CCN(c2ccccc2)CC1, O=c1cc(-c2ccccc2)[nH]c2[nH]n(-c3ccccc3)c(=O)c12, O=c1oc2ccc(Cl)cc2cc1-c1nc2c(s1)CCCC2, CCN(CC)c1ccc(/C=N/NC(=O)C(O)c2ccccc2)cc1 (configuration not stated), CN(C)N=C1c2cc(S(=O)(=O)N3CCOCC3)ccc2-c2ccc(S(=O)(=O)N3CCOCC3)cc21, O=C(O)Cc1sc(-c2cc3ccccc3oc2=O)nc1-c1ccc(Br)cc1, CCOC(=O)c1c(-c2ccc(-c3ccccc3)cc2)csc1NC(=O)CCN1CCOCC1, COc1ccccc1NCC(=O)c1ccc(C)c(C)c1, COc1ccc(C2=NNC(c3cc(Cl)cc4c3OCOC4)C2)c(O)c1 (configuration not stated), COc1ccccc1CCNC(=O)C1CCC(=O)N(C2CC2)C1 (configuration not stated), CC(=O)Nc1c(S(=O)(=O)c2ccccc2)c2nc3ccccc3nc2n1Cc1ccccc1, CC(=O)c1ccc(N2CCN(S(=O)(=O)c3ccc4c(c3)CC(=O)N4)CC2)cc1, CC1(C)CC(=O)c2cc(C(=O)NCc3ccco3)c(=O)n(-c3ccc(Cl)cc3)c2C1, CC(=O)N1CCN(c2ccc(NCc3ccc(C)cc3)cc2)CC1, O=C(NCCCN1CCOCC1)c1cccs1, CC1(CCc2ccc3c(c2)OCO3)NC(=O)c2ccccc2N1 (configuration not stated), c1ccc(-c2nc3nc4ccccc4nc3n2CC2CCCO2)cc1 (configuration not stated), Cc1c(C(=O)NCc2ccccc2F)oc2ccccc12, CCCn1c(=O)c2c(C(F)(F)F)cc(-c3cccs3)nc2n(CCC)c1=O, Cc1ccc(S(=O)(=O)N2CCN(C(=O)C3COc4ccccc4O3)CC2)cc1C (configuration not stated), CCN(CC)c1ccc(-c2nc3cnccn3c2NC2CCCC2)cc1, Cc1ccc(S(=O)(=O)NC(=O)NN2CCCCCC2)cc1, O=NOc1ccc(/C=C/c2nccc3c2[nH]c2ccccc23)cc1, CC1(C)CC(=O)c2cc(C(=O)NC3CCSC3=O)c(=O)n(-c3ccccc3)c2C1 (configuration not stated), CCCCN1C[C@H](O)[C@@H](O)[C@H](O)[C@H]1CO, CCCCCCc1cc2cc(C(=O)NC)c(=N)oc2cc1O, Nc1ccccc1S(=O)(=O)N1CCOCC1
